{"source": "the supplement of paper PMC8728848", "binders": {"B1": {"name": "EEA (Euonymus europaeus) (protein)", "chain": "MASTIIATGPTYRVYCRAAPNYNMIVGKGVAFLAPIDETNELQYWYKDDTYSYIKDEAGLPAFSLVNKATGLTLKHSNHHPVPVKLVTYNPNVVDESVLWSQADDRGDGYSAIRSLTNPASHLEAAPLNDWSYNGAIIMGGVWIDAYNQQWKIEPHTG"}}, "experiment_in_all_cases": "glycan array binding signal (z-score within array); higher = stronger binding", "details_in_all_cases": "glycan notation: IUPAC condensed, linker removed", "key": {"[1]": {"biological_target": "Fuc(a1-2)Gal(b1-4)[Fuc(a1-3)]GlcNAc(b1-3)GalNAc", "procedure,_shortened": "(§1)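 Glycan array data were curated from 3228 arrays in the Consortium for Functional Glycomics database and kept only where the protein sequence was available. Glycan names were converted to IUPAC-condensed notation, and columns mapping to the same glycan were averaged. The binding signal is a within-array Z-score, averaged across arrays of the same protein sequence at different concentrations or buffers and across linkers. Negative Z-scores can be read as non-binding.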"}, "[2]": {"biological_target": "Fuc(a1-2)[Gal(a1-3)]Gal(b1-3)GlcNAc", "procedure,_shortened": "as §1"}, "[3]": {"biological_target": "Fuc(a1-2)[Gal(a1-3)]Gal(b1-3)GlcNAc(b1-2)Man(a1-3)[Fuc(a1-2)[Gal(a1-3)]Gal(b1-3)GlcNAc(b1-2)Man(a1-6)]Man(b1-4)GlcNAc(b1-4)GlcNAc", "procedure,_shortened": "as §1"}, "[4]": {"biological_target": "Fuc(a1-2)[Gal(a1-3)]Gal(b1-3)GlcNAc(b1-2)Man(a1-3)[Fuc(a1-2)[Gal(a1-3)]Gal(b1-3)GlcNAc(b1-2)Man(a1-6)]Man(b1-4)GlcNAc(b1-4)[Fuc(a1-6)]GlcNAc", "procedure,_shortened": "as §1"}, "[5]": {"biological_target": "Fuc(a1-2)[Gal(a1-3)]Gal(b1-3)GlcNAc(b1-6)GalNAc", "procedure,_shortened": "as §1"}, "[6]": {"biological_target": "Fuc(a1-2)[Gal(a1-3)]Gal(b1-4)Glc", "procedure,_shortened": "as §1"}, "[7]": {"biological_target": "Fuc(a1-2)[Gal(a1-3)]Gal(b1-4)GlcNAc", "procedure,_shortened": "as §1"}, "[8]": {"biological_target": "Fuc(a1-2)[Gal(a1-3)]Gal(b1-4)GlcNAc(b1-2)Man", "procedure,_shortened": "as §1"}, "[9]": {"biological_target": "Fuc(a1-2)[Gal(a1-3)]Gal(b1-4)GlcNAc(b1-2)Man(a1-3)[Fuc(a1-2)[Gal(a1-3)]Gal(b1-4)GlcNAc(b1-2)Man(a1-6)]Man(b1-4)GlcNAc(b1-4)GlcNAc", "procedure,_shortened": "as §1"}, "[10]": {"biological_target": "Fuc(a1-2)[Gal(a1-3)]Gal(b1-4)GlcNAc(b1-2)Man(a1-3)[Fuc(a1-2)[Gal(a1-3)]Gal(b1-4)GlcNAc(b1-2)Man(a1-6)]Man(b1-4)GlcNAc(b1-4)[Fuc(a1-6)]GlcNAc", "procedure,_shortened": "as §1"}, "[11]": {"biological_target": "Fuc(a1-2)[Gal(a1-3)]Gal(b1-4)GlcNAc(b1-3)GalNAc", "procedure,_shortened": "as §1"}, "[12]": {"biological_target": "Fuc(a1-2)[Gal(a1-3)]Gal(b1-4)GlcNAc(b1-6)GalNAc", "procedure,_shortened": "as §1"}, "[13]": {"biological_target": "Fuc(a1-2)[Gal(a1-3)]Gal(b1-4)[Fuc(a1-3)]GlcNAc", "procedure,_shortened": "as §1"}, "[14]": {"biological_target": "Fuc(a1-3)[Gal(b1-4)]GlcNAc(b1-2)Man(a1-3)[Fuc(a1-3)[Gal(b1-4)]GlcNAc(b1-2)Man(a1-6)]Man(b1-4)GlcNAc(b1-4)GlcNAc", "procedure,_shortened": "as §1"}, "[15]": {"biological_target": "Fuc(a1-3)[Gal(b1-4)]GlcNAc(b1-3)Gal(b1-3)[Fuc(a1-4)]GlcNAc", "procedure,_shortened": "as §1"}, "[16]": {"biological_target": "Fuc(a1-3)[Gal(b1-4)]GlcNAc(b1-3)Gal(b1-4)[Fuc(a1-3)]GlcNAc(b1-3)Gal(b1-4)[Fuc(a1-3)]GlcNAc", "procedure,_shortened": "as §1"}, "[17]": {"biological_target": "Fuc(a1-3)[Gal(b1-4)]GlcNAc(b1-6)GalNAc", "procedure,_shortened": "as §1"}, "[18]": {"biological_target": "Fuc(a1-3)[Gal3S(b1-4)]GlcNAc6S", "procedure,_shortened": "as §1"}, "[19]": {"biological_target": "Gal(a1-3)Fuc(a1-2)Gal(b1-4)GlcNAc(b1-3)[Gal(a1-3)Fuc(a1-2)Gal(b1-4)GlcNAc(b1-6)]GalNAc", "procedure,_shortened": "as §1"}, "[20]": {"biological_target": "Gal(b1-3)GlcNAc(b1-2)Man(a1-3)[Gal(b1-3)GlcNAc(b1-2)Man(a1-6)]Man(b1-4)GlcNAc(b1-4)GlcNAc", "procedure,_shortened": "as §1"}, "[21]": {"biological_target": "Gal(b1-3)GlcNAc(b1-3)Gal(b1-4)GlcNAc(b1-3)Gal(b1-4)GlcNAc(b1-2)[Gal(b1-3)GlcNAc(b1-3)Gal(b1-4)GlcNAc(b1-3)Gal(b1-4)GlcNAc(b1-6)]Man(a1-6)[Gal(b1-3)GlcNAc(b1-3)Gal(b1-4)GlcNAc(b1-3)Gal(b1-4)GlcNAc(b1-2)Man(a1-3)]Man(b1-4)GlcNAc(b1-4)[Fuc(a1-6)]GlcNAc", "procedure,_shortened": "as §1"}, "[22]": {"biological_target": "Gal(b1-4)GlcNAc(b1-2)Man(a1-3)Man(b1-4)GlcNAc(b1-4)GlcNAc", "procedure,_shortened": "as §1"}, "[23]": {"biological_target": "Gal(b1-4)GlcNAc(b1-2)Man(a1-3)[GlcNAc(b1-2)Man(a1-6)]Man(b1-4)GlcNAc(b1-4)GlcNAc", "procedure,_shortened": "as §1"}, "[24]": {"biological_target": "Gal(b1-4)GlcNAc(b1-2)[Gal(b1-4)GlcNAc(b1-4)]Man(a1-3)[Gal(b1-4)GlcNAc(b1-2)Man(a1-6)]Man(b1-4)GlcNAc(b1-4)GlcNAc", "procedure,_shortened": "as §1"}, "[25]": {"biological_target": "Gal(b1-4)GlcNAc(b1-3)Gal(b1-3)GalNAc", "procedure,_shortened": "as §1"}, "[26]": {"biological_target": "Gal(b1-4)GlcNAc(b1-3)Gal(b1-3)GlcNAc", "procedure,_shortened": "as §1"}, "[27]": {"biological_target": "Gal(b1-4)GlcNAc(b1-3)Gal(b1-4)Glc", "procedure,_shortened": "as §1"}, "[28]": {"biological_target": "Gal(b1-4)GlcNAc(b1-3)Gal(b1-4)GlcNAc(b1-3)Gal(b1-4)GlcNAc(b1-2)Man(a1-3)[Gal(b1-4)GlcNAc(b1-3)Gal(b1-4)GlcNAc(b1-3)Gal(b1-4)GlcNAc(b1-2)Man(a1-6)]Man(b1-4)GlcNAc(b1-4)[Fuc(a1-6)]GlcNAc", "procedure,_shortened": "as §1"}}, "note": "Shown is part of a subset that was picked to be rich in the strongest signals."}
{"binder": "B1", "values": [{"measurement": "glycan array binding signal (z-score)", "setting": "[1]", "result": 0.023}, {"measurement": "glycan array binding signal (z-score)", "setting": "[2]", "result": 5.83}, {"measurement": "glycan array binding signal (z-score)", "setting": "[3]", "result": 5.22}, {"measurement": "glycan array binding signal (z-score)", "setting": "[4]", "result": 3.76}, {"measurement": "glycan array binding signal (z-score)", "setting": "[5]", "result": 3.77}, {"measurement": "glycan array binding signal (z-score)", "setting": "[6]", "result": 4.49}, {"measurement": "glycan array binding signal (z-score)", "setting": "[7]", "result": 6.17}, {"measurement": "glycan array binding signal (z-score)", "setting": "[8]", "result": 3.94}, {"measurement": "glycan array binding signal (z-score)", "setting": "[9]", "result": 11.4}, {"measurement": "glycan array binding signal (z-score)", "setting": "[10]", "result": 5.12}, {"measurement": "glycan array binding signal (z-score)", "setting": "[11]", "result": 4.01}, {"measurement": "glycan array binding signal (z-score)", "setting": "[12]", "result": -0.195}, {"measurement": "glycan array binding signal (z-score)", "setting": "[13]", "result": -0.181}, {"measurement": "glycan array binding signal (z-score)", "setting": "[14]", "result": -0.21}, {"measurement": "glycan array binding signal (z-score)", "setting": "[15]", "result": -0.169}, {"measurement": "glycan array binding signal (z-score)", "setting": "[16]", "result": -0.252}, {"measurement": "glycan array binding signal (z-score)", "setting": "[17]", "result": -0.124}, {"measurement": "glycan array binding signal (z-score)", "setting": "[18]", "result": -0.209}, {"measurement": "glycan array binding signal (z-score)", "setting": "[19]", "result": 4.66}, {"measurement": "glycan array binding signal (z-score)", "setting": "[20]", "result": -0.157}, {"measurement": "glycan array binding signal (z-score)", "setting": "[21]", "result": -0.049}, {"measurement": "glycan array binding signal (z-score)", "setting": "[22]", "result": -0.282}, {"measurement": "glycan array binding signal (z-score)", "setting": "[23]", "result": -0.235}, {"measurement": "glycan array binding signal (z-score)", "setting": "[24]", "result": -0.173}, {"measurement": "glycan array binding signal (z-score)", "setting": "[25]", "result": -0.23}, {"measurement": "glycan array binding signal (z-score)", "setting": "[26]", "result": -0.101}, {"measurement": "glycan array binding signal (z-score)", "setting": "[27]", "result": -0.156}, {"measurement": "glycan array binding signal (z-score)", "setting": "[28]", "result": -0.144}]}
